Compounds with a hit are over-represented: about 28% of the library has one in this group of screens.
Mac1 fbg inh: blocks human CD11b/CD18 adhesion to fibrinogen | K562 CD11b/CD18 adhesion to fibrinogen, ATPlite luminescence; Mn2+ added to activate the integrin | P05107+P11215 | 93,000 tested, 0.54% active | inhibition, % at 10 µM;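 active = primary inhibition of 50% or more at 10 µM, then 40% or more on retest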
CYP2C9 act: activators of human CYP2C9. P11712. recombinant CYP2C9, luciferin-H conversion, luminescence; hits give high values; factor 1 = untreated enzyme, 0 = blocked. activation factor at 5 µM. 96,000 tested, 1.4% active. AID 1024;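 active = activation factor of 2 or more for CYP2C9 at a 5 µM dose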
CYP2C19 act: activators of human cytochrome P450 2C19; 96,000 tested, under 10 active; activation factor at 5 µM; recombinant CYP2C19, luciferin-H EGE luminescence; hits give high values; 0 = fully inhibited enzyme, 1 = untreated enzyme;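 active = activation factor of at least 2 at 5 µM in the primary screen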
Target sequence (P33261 whole entry, looked up): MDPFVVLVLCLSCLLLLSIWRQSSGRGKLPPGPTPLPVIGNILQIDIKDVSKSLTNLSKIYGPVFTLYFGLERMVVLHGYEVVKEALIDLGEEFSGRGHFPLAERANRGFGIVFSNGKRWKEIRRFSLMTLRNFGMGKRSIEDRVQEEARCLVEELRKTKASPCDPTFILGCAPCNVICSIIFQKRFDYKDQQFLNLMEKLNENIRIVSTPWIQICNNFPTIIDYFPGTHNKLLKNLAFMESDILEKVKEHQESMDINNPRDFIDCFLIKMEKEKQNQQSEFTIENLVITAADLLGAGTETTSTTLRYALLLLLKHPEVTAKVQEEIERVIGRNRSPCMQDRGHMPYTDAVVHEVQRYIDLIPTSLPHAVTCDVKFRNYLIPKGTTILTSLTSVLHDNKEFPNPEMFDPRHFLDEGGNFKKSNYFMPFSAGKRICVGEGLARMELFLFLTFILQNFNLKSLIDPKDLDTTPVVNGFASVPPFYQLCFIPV
CD11b adhes enh: increases human CD11b/CD18 adhesion to fibrinogen; AID 1499; K562 CD11b/CD18 adhesion to fibrinogen, ATPlite luminescence; 93,000 tested, 0.07% active; activation, % at 10 µM;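 active = 10 µM primary screen giving 50% or more activity, confirmed by 40% or more on retest at that dose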
CYP2C19 inh: blocks human cytochrome P450 2C19. P33261. CYP2C19 Supersomes, luciferin-H EGE luminescence, 30 min. inhibition, % at 5 µM. 96,000 tested, 21% active. AID 778;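 active = CYP2C19 inhibition above a set limit at 5 µM in the primary screen, cut at about 50% in these data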
CYP2C9 inhib: inhibitors of human CYP2C9 | CYP2C9 Supersomes, luciferin-H conversion, luminescence | P11712 | 96,000 tested, 20% active | inhibition, % at 5 µM | AID 777;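 active = blocking of liver enzyme CYP2C9 beyond about 50% at 5 µM, limit read from the data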
Numbers stand for hits; i = inactive; nt = no result shown.

SMILES | Mac1 fbg inh | CYP2C9 act | CYP2C19 act | CD11b adhes enh | CYP2C19 inh | CYP2C9 inhib
COc1ccc(-n2ncc3c(NCc4ccccn4)ncnc32)cc1 | i | i | i | i | 61 | 53
Cc1ccc(S(=O)(=O)N2CCN(S(C)(=O)=O)C2c2ccccc2)cc1 (centres undefined) | i | i | i | i | 63.6 | i
Cc1ccc(Cl)c(OC(=O)c2nn(C(C)C)c(=O)c3ccccc23)c1 | i | nt | nt | i | nt | nt
COc1ccc(N2CCN(Cc3nc(N)nc(Nc4ccccc4OC)n3)CC2)cc1 | i | i | i | i | i | i
COC(=O)c1ccccc1NC(=O)CCS(=O)(=O)c1ccc(Br)s1 | i | i | i | i | 61.9 | i
CC(=O)C1=C(C)NC(=O)NC1c1ccc(OC2CCCC2)cc1 (centres undefined) | i | i | i | i | i | i
COC(=O)c1ccccc1NC(=O)Nc1cc(C)cc(C)n1 | i | i | i | i | i | i
C=CCn1c(SCC(=O)NC2CCCCC2)nnc1C(C)NC(=O)c1cccs1 (centres undefined) | i | i | i | i | i | i
CS(=O)(=O)N(CC(=O)NCc1ccncc1)c1cc(Cl)cc(Cl)c1 | i | i | i | i | 99.7 | 86.7
Cc1nc2ccc(S(=O)(=O)NC(C(=O)NCc3ccc4c(c3)OCO4)C(C)C)cc2s1 (centres undefined) | i | i | i | i | 51.0 | i
O=C(NCc1ccc2c(c1)OCO2)c1ccc2snnc2c1 | i | i | i | i | 66.0 | 64.6
CC(=O)Nc1cc(-c2nn(C)c(=O)c3ccccc23)ccc1N1CCOCC1 | i | i | i | i | i | i
O=C(CSc1nnc(-c2ccc3c(c2)OCO3)n1-c1ccccc1)c1ccccc1 | i | nt | nt | i | nt | nt
COc1cccc(C2CC(c3cccc(OC)c3)n3nc(N)nc3N2)c1 (centres undefined) | i | i | i | i | i | i
O=C1CC(C(=O)N2CCOCC2)C2(CCCC2)O1 (centres undefined) | i | i | i | i | i | i
COC(=O)c1ccccc1OCCOc1ccccc1C(=O)OC | nt | i | i | nt | 62.4 | i
CCOc1ccccc1NC(=O)CSc1nnc(-c2ccccc2Cl)n1Cc1ccco1 | i | i | i | i | 70 | i
S=C(NCCSCc1ccccc1Cl)Nc1ccccc1 | i | i | i | i | 96.2 | i
CC(=O)Nc1ccc2nc(-c3ccncc3)[nH]c2c1 | i | i | i | i | i | i
COc1cccc(NC(=O)Cn2nnc(C(=O)Nc3ccccc3)c2N)c1 | i | i | i | i | i | i
CC(C)C1(C)C(=O)N=C2c3ccccc3C(=O)N21 (centres undefined) | i | i | i | i | i | i
CCc1nnc(NC(=O)c2ccc(S(=O)(=O)N(CCOC)CCOC)cc2)s1 | i | 2 | i | i | i | i
CCOC(=O)C1CCN(CC(O)COc2ccc(C(C)(C)CC)cc2)CC1 (centres undefined) | i | i | i | i | i | i
COc1ccc(NCc2nnc(SCC(=O)c3ccc(OC)cc3)n2C)cc1 | i | i | i | i | i | i
CCOC(=O)C1CCN(C(=O)CCCOc2ccccc2)CC1 | i | i | i | i | i | i
SMILES | Mac1 fbg inh | CYP2C9 act | CYP2C19 act | CD11b adhes enh | CYP2C19 inh | CYP2C9 inhib
COc1ccc2[nH]c(=O)c(CN(CCO)S(=O)(=O)c3ccc4c(c3)OCCO4)cc2c1 | i | i | i | i | 75.3 | i
CCSCCOC(=O)C1=C(C)NC(=O)NC1c1ccc2c(c1)OCO2 (centres undefined) | i | i | i | i | i | i
COc1cc(-c2nc3cnccn3c2Nc2c(C)cccc2C)ccc1O | i | i | i | i | 99.1 | 53.1
COc1ccccc1NS(=O)(=O)c1cc([N+](=O)[O-])ccc1N/N=C/c1sc(N2CCOCC2)nc1-c1ccccc1 | i | nt | nt | i | nt | nt
O=C(Nc1ccccc1Oc1ccccc1)c1cc([N+](=O)[O-])ccc1Cl | i | nt | nt | i | nt | nt
O=[N+]([O-])c1ccc(NC(=S)NCCc2ccc(F)cc2)cc1 | i | nt | nt | i | nt | nt
COc1ccc2nc3c(cc2c1)c(NC(=O)C1CCCO1)nn3CC(C)C (centres undefined) | i | i | i | i | i | 66
CC(=O)c1ccc(NC(=S)NNC(=O)c2ccncc2)cc1 | i | nt | nt | i | nt | nt
COC(=O)c1ccc(C(=O)OC)c(NC(=O)CN(C)Cc2ccc(Cl)c(Cl)c2)c1 | i | nt | nt | i | nt | nt
O=C(Cc1cccs1)Nc1cccnc1 | i | i | i | i | i | i
Cc1cccc(C)c1N(CC(=O)Nc1cccc(N(C)S(C)(=O)=O)c1)S(C)(=O)=O | i | i | i | i | i | 58
NC(=O)CSc1nc2sc3c(c2c2ncnn12)CCCC3 | i | i | i | i | i | i
Cn1ncc([N+](=O)[O-])c1C(=O)N1CCOCC1 | nt | i | i | nt | i | i
COc1ccc(C2=CC(=O)OC3(CCCC3)O2)cc1 | i | i | i | i | i | i
Cc1cccc2cc(CN(CCc3ccccc3)C(=O)N3CCOCC3)c3nnnn3c12 | i | i | i | i | i | i
Cc1csc(NC(=O)C2CCCN(S(=O)(=O)c3ccc(Br)s3)C2)n1 (centres undefined) | i | i | i | i | 92.3 | 93.9
CCc1noc(C)c1C(=O)Nc1nc(-c2ccc(Cl)cc2Cl)c(C)s1 | i | i | i | i | i | i
CN(C)S(=O)(=O)N1CCc2ccccc21 | i | 2.3 | i | i | i | i
CCN1CCN(S(=O)(=O)c2ccc(S(=O)(=O)N(CC)Cc3ccccc3)cc2)CC1 | nt | i | i | nt | i | i
O=C(Cn1nnc(-c2ccccc2)n1)Nc1ccc2c(c1)OCO2 | i | i | i | i | i | i
COc1ccc(S(=O)(=O)N(C)CC(=O)N2CCCCC2)cc1Cl | i | i | i | i | i | i
S=C(NCc1ccccn1)Nc1ccc(Cl)cc1Cl | nt | i | i | nt | 65.8 | i
CCCCCCn1c(=O)c(F)cn(Cc2ccc(OC)c([N+](=O)[O-])c2)c1=O | i | i | i | i | i | 60.5
COC(=O)c1sccc1NC(=O)COc1ccc(Cl)cc1Cl | i | nt | nt | i | nt | nt
CC1C(c2ccccc2)C(C#N)(C#N)C2(C#N)C(=O)NC1(N)C2C (centres undefined) | i | i | i | i | 98 | i
SMILES | Mac1 fbg inh | CYP2C9 act | CYP2C19 act | CD11b adhes enh | CYP2C19 inh | CYP2C9 inhib
CC1(C)c2ccccc2N2CCC(=O)NC21/C=C/c1ccco1 (centres undefined) | i | i | i | i | 86.2 | 51.7
O=c1ccc(Oc2nc(N3CCOCC3)nc(N3CCOCC3)n2)nn1-c1ccccc1 | i | i | i | i | i | i
COc1cccc(OC)c1OCCCSc1nc(C)cc(=O)[nH]1 | i | i | i | i | i | i
CCCCC(=O)Nc1nc(C)c(-c2csc(Nc3cc(OC)ccc3OC)n2)s1 | i | i | i | i | i | 79
Cc1onc(-c2c(Cl)cccc2Cl)c1C(=O)N1CCCc2ccccc21 | i | i | i | i | 91 | 82
CN1CCN(c2ccccc2NC(=O)c2ccc(-c3ccccc3)cc2)CC1 | i | i | i | i | 94 | 70

Screening results deposited in PubChem BioAssay by Sanford-Burnham Center for Chemical Genomics.
